Consider 36 molecules from ChEMBL document CHEMBL3433997, “St. Jude Leishmania screening dataset” (2016).

The structures appear in SMILES notation.

Holding throughout (format): functional
Test [1] deals with Solute carrier family 2, facilitated glucose transporter member 1 (Homo sapiens) (UniProt P11166). Nature of the test: ST_JUDE_LEISH: Cytotoxicity at 2uM final concentration against transgenic Leishmania Mexicana promastigotes LmGLUT1 that are glucose transport deficient and complemented with the human glucose transporter GLUT1. Activity is measured by DNA content using SYBR green in vitro.

The target of test [2] is Hexose transporter 1 (Plasmodium falciparum) (UniProt O97467). As to the kind of experiment: ST_JUDE_LEISH: Cytotoxicity at 2uM final concentration against transgenic Leishmania Mexicana promastigotes LmPfHT that are glucose transport deficient and complemented with the Plasmodium falciparum hexose transporter. Activity is measured by DNA content using SYBR green in vitro.

Test [3] deals with Glucose transporter (Leishmania mexicana) (UniProt O61059). Nature of the test: ST_JUDE_LEISH: Cytotoxicity at 2uM final concentration against transgenic Leishmania Mexicana promastigotes LmGT2 that are glucose transport deficient and complemented with the L. Mexicana glucose transporter 2. Activity is measured by DNA content using SYBR green in vitro.

Sequence of Solute carrier family 2, facilitated glucose transporter member 1 (Homo sapiens) (P11166 whole entry): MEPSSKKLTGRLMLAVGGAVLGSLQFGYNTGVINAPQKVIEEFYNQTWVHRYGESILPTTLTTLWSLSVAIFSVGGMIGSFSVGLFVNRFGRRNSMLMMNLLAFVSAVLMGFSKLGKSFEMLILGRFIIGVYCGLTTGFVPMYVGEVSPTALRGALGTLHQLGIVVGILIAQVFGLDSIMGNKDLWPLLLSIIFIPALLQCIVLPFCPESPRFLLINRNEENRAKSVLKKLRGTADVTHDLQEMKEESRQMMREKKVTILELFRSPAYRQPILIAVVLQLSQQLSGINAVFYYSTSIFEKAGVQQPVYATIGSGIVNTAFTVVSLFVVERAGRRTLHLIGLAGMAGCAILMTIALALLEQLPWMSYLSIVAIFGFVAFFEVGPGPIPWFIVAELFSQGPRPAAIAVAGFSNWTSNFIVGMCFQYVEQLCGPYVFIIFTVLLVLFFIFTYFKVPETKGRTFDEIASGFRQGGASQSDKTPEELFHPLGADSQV

On to `Cc1sc(N2CCCCC2)nc1C(=O)Nc1ccc(F)cc1C(F)(F)F`, for which the inhibition in test [1] was 3.13%; in test [2] it was -1.54%; in test [3] it was 0.73%.
For `C1=CN(Cc2ccccc2)C=CC1=C1C=Nc2ccccc21`, in that order: 12.1%, 10.4% and 8.71%.
In the same order, the values of `Cc1c(C)n(C2CCCC2)c2ncnc(OC3CCN(CC(=O)NCC4CC4)CC3)c12` are 7.05%, 5.47% and 2.01%.
Consider `COc1ccc(CNc2cc(C)nc3sc4c(c23)CCC2(C4)OCCO2)cc1`, for which the inhibition in test [1] amounted to 1.79%; in test [2], 1.85%; in test [3] it was 0.47%.
Take `Cc1cnc(C(=O)Nc2cccc(-c3ccc(-c4nc5cc(C(F)(F)F)ccc5[nH]4)s3)c2)cn1`: the inhibition in test [1] stood at 8.07%; in test [2], 5.21%; in test [3], 6.71%.
For the molecule `N#Cc1ccc(-c2ccc(C(=O)Nc3ccc4c(c3)CCN(C3CCC3)CC4)nc2)cn1`, the values for the inhibition in test [1], in test [2] and in test [3] were 7.75%, 7.17% and 5.21%, respectively.
In the same order, the values of `O=C(Nc1cccc([N+](=O)[O-])c1)Nc1cccc(C(F)(F)F)c1` are 1.48%, 1.8% and 2.9%.
On to `N=C(N)NN=C1C=Cc2cccc3cccc1c23`, for which the figures for the inhibition in test [1], in test [2] and in test [3] were -1.8%, 2.26% and -2.92%, respectively.
Take `CCc1c[nH]c2c(N3CCCC3=O)cc(C(=O)N[C@@H](Cc3ccccc3)[C@H](O)CNC3CCCCC3)cc12`: the inhibition was 7.8% in test [1], 6.05% in test [2] and 9.77% in test [3].
In the same order, the values of `CN(c1ccc2c(c1)nc(Nc1cc(C(C)(C)C)on1)n2C)c1ccnc(Nc2ccc(CS(C)(=O)=O)cc2)n1` are -1.02%, 0.41% and -1.74%.
Consider `CCCOc1cc2c(cc1OCCC)C(C=Cc1ccc(Cl)cc1Cl)=NC(C)C2` (stereo not drawn), for which the inhibition in test [1] came to 94.6%; in test [2], 96.7%; in test [3] it was 94.4%.
In the same order, the values of `O=C(Nc1ccc(OC2CCN(Cc3ccccc3)CC2)c(Cl)c1)c1ccc(F)cc1` are 2.05%, 2% and 1.68%.
For the molecule `Cn1ccnc1CCC(=O)Nc1ccc(Cl)cc1C(=O)Nc1ccc(Cl)cc1`, the inhibition in test [1] worked out at 2.75%; in test [2], 1.39%; in test [3] it was 2.79%.
Take `CSc1c(CNCCCNc2cc(=O)c3ccccc3[nH]2)[nH]c2ccccc12`: the values for the inhibition in test [1], in test [2] and in test [3] were 5.89%, 4.28% and 4.96%, respectively.
On to `Cc1nc(C)c(-c2ccc(Oc3ccc(OC(F)(F)F)cc3)cc2)c(OC(=O)c2ccccc2)c1Cl`, for which the inhibition in test [1] stood at 2.27%; in test [2], 3.78%; in test [3] it was 2.37%.
As for `c1ccc(-c2nc3ccccc3[nH]2)c(Nc2ccnc3cc(-c4nccs4)ccc23)c1`, the inhibition in test [1] was found to be 4.76%; in test [2], 0.91%; in test [3], 0.58%.
Regarding `CN(CCC(CCN1CCC(c2c[nH]c3ccccc23)CC1)c1ccccc1)C(=O)Nc1ccc(Cl)c(Cl)c1` (stereo not drawn), the figures for the inhibition in test [1], in test [2] and in test [3] were 2.82%, 0.21% and 0.72%, respectively.
Take `Nc1cccc(C=CC(=O)N=c2cc[nH]c3ccccc23)c1`: the figures for the inhibition in test [1], in test [2] and in test [3] were -0.24%, 0.74% and -2.1%, respectively.
As for `O=C(Nc1cccc(CN2CCCN(Cc3ccsc3)CC2)c1)c1ccc(-c2ccccc2)cc1`, the inhibition amounted to 2.55% in test [1], 3.01% in test [2] and 1.6% in test [3].
For `COC(=O)C(=O)c1c(-c2ccccc2)c(-c2ccc(OC)c(OC)c2)c2c3cc(OC)c(OC)cc3ccn12`, in that order: 13.2%, 10.2% and 8.49%.
Regarding `Clc1ccc(CNc2nc(NCCc3c[nH]cn3)nc(Nc3ccc4c(c3)OCO4)n2)cc1`, the inhibition in test [1] turned out to be 2.28%; in test [2], 2.3%; in test [3], 3.66%.
With `C#CC(C)(CO)N1CCCC1` (stereo not drawn), the inhibition in test [1] stood at 1.89%; in test [2] it was 4.77%; in test [3] it was 1.64%.
`COc1ccc(CNC2CCN(C)CC2)cc1-c1ccc(S(=O)(=O)NCC2CCCO2)s1` (stereo not drawn): the inhibition in test [1] is 3.99%; in test [2], 4.98%; in test [3] it was 5.52%.
In the same order, the values of `CN1CCC(c2cc3c(cc2Br)CCN3C(=O)Nc2ccc(-c3ccncc3)c(Cl)c2)CC1` are 0.33%, 1.09% and 0.25%.
As to `COc1cc(Cc2cnc(N)nc2N)cc(OCCCCc2ccc([N+](=O)[O-])cc2)c1OC`, the inhibition in test [1] was -1.12%; in test [2], -1.89%; in test [3], 1.51%.
For `Nc1cccc(CNCc2cccc(-c3ccc(-c4nc5cc(C(F)(F)F)ccc5[nH]4)cc3)c2)c1`, the inhibition in test [1] came out at 4.8%; in test [2], 6.83%; in test [3], 3.77%.
For `Cc1cc(NC(=O)Nc2ccc(N(C)C)cc2)c2cc(Cl)ccc2n1`, in that order: 1.15%, 0.69% and 0.88%.
In the same order, the values of `CN(C)c1ccc(-c2ccc(C(=O)NC3CCN(Cc4cccc(C(F)(F)F)c4)CC3)s2)cc1` are 4.91%, 6.03% and 3.55%.
In the case of `Nc1nccc2ccc(-c3ccc(OCc4ccccc4)cc3)cc12`, the inhibition in test [1] was 0.87%; in test [2], 2.36%; in test [3], 1.39%.
For `O=C(O)/C=C/c1cccc(F)c1F`, in that order: 1.29%, 1.5% and 2.66%.
In the same order, the values of `COC(=O)c1ccc(NC(=O)Nc2ccc(Cn3ncc(N4CCCNCC4)c(Cl)c3=O)cc2)cc1` are -0.9%, 0.77% and -0.5%.
On to `CC(C)N1CCN(C(=O)c2ccc(CN(C)CCCN3CCN(c4cccc(Cl)c4Cl)CC3)s2)CC1`, for which the values for the inhibition in test [1], in test [2] and in test [3] were 0.58%, 0.7% and 0.8%, respectively.
As to `COc1ccc2c(c1)CC1CN(CCCCNC(=O)c3ccc(NC(=O)c4cc(Cl)cc(Cl)c4)cc3)CCN1C2` (stereo not drawn), the inhibition is 3.25% in test [1], 4.38% in test [2] and 3.79% in test [3].
Regarding `Cc1cc(C)c(NC(=O)N2CCCN(CCCCCNC(=O)/C=C/c3ccc(Cl)c(Cl)c3)CC2)c(C)c1`, the inhibition in test [1] came to 3.44%; in test [2], 2.95%; in test [3], 2.56%.
As for `CC(C)CN1CCCN(Cc2cccc(NC(=O)c3ccc(-c4ccccc4)cc3)c2)CC1`, the inhibition in test [1] was 0.53%; in test [2] it was 0.24%; in test [3], -5.07%.
In the same order, the values of `CC(C)c1ccc(NC(=O)c2ccc(CN3CCCN(Cc4cccc(O)c4)CC3)cc2)cc1` are 2.95%, 4.76% and 5.15%.
